Bioassay records as filed in PubChem.
DT40 TDP1 no CPT = qHTS for Inhibitors of human tyrosyl-DNA phosphodiesterase 1 (TDP1): qHTS in cells in absence of CPT; DT40 Tdp1-/- hTDP1 cells, no CPT, ATP luminescence, 48 h; Potency, µM (top dose mostly 46.2 µM), for inactives: top-dose activity change, negative = growth inhibition, hits mostly inhibitors; actives 15% (n = 420,000); AID 686978, 2013; further: potency means the concentration at half of the fitted maximal effect; on the % scale 0 is the no-effect control and ±100 the full control effect; nearly all actives have a fitted effect of over 55% in size
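Stably hTDP1-transfected Tdp1-null chicken DT40 cells were treated with library compounds minus camptothecin and grown for at least 48 hr at 37 °C, after which cellular ATP was quantified by luminescence.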
TGFb SMAD3 inh = blocks TGF-b signaling; actives 1.2% (n = 410,000); AID 588855; Potency, µM (highest dose often 46.1 µM), without a hit: at the top dose activity, negative = inhibition, usual class: inhibitors; HepG2 CAGA-GFP TGF-b/SMAD3 reporter, GFP fluorescence, 18 h; TGF-beta stimulated, 500 pg/mL final; further: potency means the concentration at half of the fitted maximal effect; on the % scale 0 is the no-effect control and ±100 the full control effect; nearly all actives have a fitted effect of over 65% in size
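Cell-based qHTS in HEPG2 carrying a CAGA-GFP Smad reporter; compounds added before 500 pg/mL final TGF-beta, 18 h incubation at 37 degrees C, GFP fluorescence quantified per cell by imaging cytometry.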
HepG2 tox = kills HepG2 cells in TGF-b inhibitor counter-screen | HepG2 CAGA-GFP viability, ATP luminescence, 18 h | Potency, µM (series often up to 46.1 µM), for the others: at the top dose activity change, negative = cytotoxicity, most hits filed as cytotoxic | actives 0.76% (n = 410,000); further: potency means the concentration at half of the fitted maximal effect
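HepG2 CAGA-GFP cells (1000/well, DMEM with 1% FBS) received compound, then TGF-beta at 500 pg/mL final, and were incubated 18 hours at 37 degrees C. Viability was read by CellTiter-Glo luminescence. Media-only wells were set as complete cell-killing and DMSO as no toxicity.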
IL-1B inflam inh = inflammasome signaling inhibition, IL-1 beta readout. activity change, % at 57.5 µM. actives 4.7% (n = 360,000). THP-1 LPS/ATP IL-1B secretion, AlphaLISA, 16 h; active compounds read low; in the data active means activity change below about -50%; inconclusive means mostly about -30% to -49%; further: on the % scale 0 is the no-effect control and ±100 the full control effect
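THP-1 cells pretreated 1 hr with compounds (up to 57.5 uM final), then stimulated with LPS (250 ng/mL final) plus ATP (1.25 mM final); secreted IL-1B measured by AlphaLISA after 16 hr, decreased signal indicating inhibition.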
TDP1 block = blocks human tyrosyl-DNA phosphodiesterase 1 | AID 485290 | recombinant TDP1, AlphaScreen DNA substrate cleavage | Potency, µM (series often up to 130 µM), for inactives: top-dose activity change, negative = inhibition, actives largely listed as inhibitors | actives 0.28% (n = 350,000) | Q9NUW8; further: potency means the concentration at half of the fitted maximal effect; on the % scale 0 is the no-effect control and ±100 the full control effect; nearly all actives have a fitted effect of over 40% in size
Target sequence (Q9NUW8 whole entry, looked up): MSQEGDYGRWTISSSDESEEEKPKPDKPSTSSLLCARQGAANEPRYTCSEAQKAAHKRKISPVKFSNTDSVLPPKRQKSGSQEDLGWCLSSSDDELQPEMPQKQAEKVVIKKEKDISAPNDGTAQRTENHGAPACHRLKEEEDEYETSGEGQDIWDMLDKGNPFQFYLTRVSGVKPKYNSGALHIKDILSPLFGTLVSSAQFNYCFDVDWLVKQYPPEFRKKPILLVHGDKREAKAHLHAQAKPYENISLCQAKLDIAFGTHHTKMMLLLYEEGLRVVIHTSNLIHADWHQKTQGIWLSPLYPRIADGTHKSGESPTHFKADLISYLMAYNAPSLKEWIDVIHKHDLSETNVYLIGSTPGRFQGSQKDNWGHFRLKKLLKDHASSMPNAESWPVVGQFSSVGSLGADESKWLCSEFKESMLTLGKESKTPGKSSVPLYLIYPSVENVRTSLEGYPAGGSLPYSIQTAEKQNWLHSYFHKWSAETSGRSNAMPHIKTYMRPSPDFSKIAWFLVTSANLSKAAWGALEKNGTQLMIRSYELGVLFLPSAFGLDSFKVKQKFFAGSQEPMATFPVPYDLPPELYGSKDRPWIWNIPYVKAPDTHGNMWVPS
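Tdp1 1 nM final; 15 min RT w/ cpd; substrate 15 nM, 5 min; beads 10 ug/ml, 10 min; AlphaScreen read. Neg ctrl: no enzyme.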
DT40 TDP1 CPT = growth inhibition of DT40 Tdp1-/-;hTDP1 cells with camptothecin (screen for TDP1 inhibitors); chicken DT40 Tdp1-/-;hTDP1 cells + 20 nM CPT, ATP luminescence, 48 h; Potency, µM (doses to about 46.2 µM), for the others: at the highest dose activity change, negative = growth inhibition, hits mostly inhibitors; actives 12% (n = 420,000); further: potency means the concentration at half of the fitted maximal effect; on the % scale 0 is the no-effect control and ±100 the full control effect; nearly all actives have a fitted effect of over 55% in size
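Chicken DT40 Tdp1-/- cells complemented with human TDP1, 400 cells/well, exposed to compounds plus 20 nM camptothecin for at least 48 h at 37 C; viability read as ATP content by CellTiter-Glo luminescence.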
Active calls of the source: *; i = inactive; ? = inconclusive; · = no result shown; [ ] = remark or other dose. Sampled rows, rich in hits. Any-hit rate of the full collection: about 18%. Unless noted, the call rests on the fitted dose curve; in most records, active means well fitted curve in the direction sought with a large enough effect; inconclusive means small, poorly fitted or top-dose-only effect, or another doubt; inactive means no such curve, though single readings can be large; an effect the other way counts as inactive or inconclusive.

SMILES | DT40 TDP1 no CPT | TGFb SMAD3 inh | HepG2 tox | IL-1B inflam inh | TDP1 block | DT40 TDP1 CPT
COc1ccc(Cl)cc1S(=O)(=O)N1CCC(C(=O)NC2CC2)CC1 | -4% | -2% | -33% | i | 1% | -1%
NCC12CC3CC(C1)CC(c1ccc(Br)cc1)(C3)C2 | 15µM* | ? | 13µM* | -77* | · | 21µM*
CCOC(=O)c1c(C)oc2nc(C)nc(NCc3ccccc3OCC)c12 | ? | 17% | 2% | · | 4% | ?
O=C(c1ccc2[nH]c(=O)c(=O)[nH]c2c1)N1CCN(c2ccccc2)CC1 | 19% | -7% | -6% | 0 | -4% | -3%
CCn1c(=O)c2cc(C(=O)NCCOC)sc2c2ccccc21 | ? | 0% | -12% | ? | · | ?
COC(=O)c1c(-c2ccc(N(C)C)cc2)oc2c1C(OC)CCC2 (configuration not stated) | 18µM* | · | · | -10 | · | ?
CCN(Cc1ccccc1)C(=O)c1ccc(N(C)S(=O)(=O)c2ccc(C)cc2)cc1 | 15µM* | ? | -16% | -3 | 5% | 18µM*
Cc1ccc2[nH]c(=O)c(CN(CCCO)Cc3nnnn3Cc3ccccc3)cc2c1 | 11µM* | -14% | -22% | · | 2% | ?
CCN1CCN(Cc2c(O)ccc3c(=O)c(Oc4ccccc4C(C)C)c(C(F)(F)F)oc23)CC1 | -1% | -1% | -20% | · | · | -6%
COc1ccc(C(=O)Nc2c3c(nn2-c2ccc(Cl)cc2)CS(=O)(=O)C3)cc1 | 18% | -9% | -16% | ? | -3% | -5%
Cc1ccc(CN2CCC[C@]3(N[C@H](c4ccc(C(F)(F)F)cc4)[C@@H]4C(=O)N(Cc5ccccc5)C(=O)[C@@H]43)C2=O)cc1 | 21µM* | -14% | -29% | -14 | · | 21µM*
COc1ccccc1/C=C/c1nc(S(=O)(=O)c2ccccc2)c(NCCN(C)C)o1 | 21µM* | 3% | -5% | -27 | 5% | ?
CC(=O)Nc1ccc(OCC(O)Cn2c3ccccc3c3ccccc32)c(C)c1 (configuration not stated) | 18µM* | ? | -103% | -60* | 7% | ?
COC(=O)c1sc(N)c(C(=O)OC)c1COC(=O)c1c(C)noc1C | 5.2µM* | 1% | 3% | 31 | 0% | 3.7µM*
CN(C)CCOc1ncnc2c1oc1ccccc12 | -10% | 16% | -11% | -9 | 2% | 1%
CN(C)/C=C1\Cc2ccccc2C1=O | -95% | 10% | -10% | -3 | 4% | 33µM*
CN(c1ccc(C(=O)Nc2ccc(Cl)cn2)cc1)S(=O)(=O)c1ccccc1 | 21µM* | -28% | -38% | -9 | 0% | ?
COc1ccc(CCNC(=O)c2ccc(OCc3c(C)noc3C)c(OC)c2)cc1 | -4% | 0% | 5% | 33 | 0% | 14%
COc1cc(C=C2Cc3ccccc3C2=O)cc(OC)c1OC | 8.2µM* | -14% | -9% | 17 | · | 16µM*
O=C(N/C(=C\c1ccco1)C(=O)N1CCCC(CO)C1)c1ccccc1 (configuration not stated) | 7% | 14% | 7% | 14 | · | 10%
COc1ccc(CN2CCNC(=O)C2CC(=O)NCc2cc(C)n(C)n2)c(F)c1 (configuration not stated) | 5% | 10% | 15% | 4 | 4% | 1%
CCCCC(=O)N(C)c1c(CC)nc2c(OCCOc3ccc(F)cc3)cccn12 | 18µM* | ? | -35% | -23 | · | 15µM*
COc1ccc(-c2noc(CCC(=O)Nc3cccc(C)c3)n2)cc1 | ? | 1% | -32% | 23 | 7% | ?
Cc1cc(OCCN2CCN(S(=O)(=O)c3ccccc3F)CC2)ccc1C(C)C | 16µM* | ? | -32% | 0 | -3% | 21µM*
CC(C)(C)OC(=O)N1CCC(NC(=O)c2[nH]cnc2C(=O)Nc2ccccc2F)CC1 | ? | 7% | 6% | 13 | · | ?
SMILES | DT40 TDP1 no CPT | TGFb SMAD3 inh | HepG2 tox | IL-1B inflam inh | TDP1 block | DT40 TDP1 CPT
O=C1N[C@@H](c2ccccc2)COC(=O)[C@H](Cc2ccc(F)cc2)CC/C=C/C[C@@H]1CC(=O)N(CCO)Cc1ccccc1 | 16µM* | ? | -16% | 0 | 1% | ?
CCOC(=O)CSc1n[nH]c(=S)s1 | 0% | 5% | -10% | 19 | -3% | -7%
CCn1c(SCC(=O)Nc2cccc(NC(=O)c3ccco3)c2)nnc1-c1cccs1 | 16µM* | ? | 10% | -13 | 8% | ?
COc1ccc(OC)c(CCNC(=O)c2c(C)oc3ncn(CC(C)C)c(=O)c23)c1 | 18µM* | -26% | -27% | · | 4% | ?
COc1ccc(C2C(C(=O)NCCN3CCOCC3)c3ccccc3C(=O)N2C2CCCCC2)cc1 (configuration not stated) | 5.2µM* | 2% | -24% | 32 | 5%[56.1 µM] | 7.3µM*
Cc1nc2ccccc2n1CC(O)COc1ccccc1Cl (configuration not stated) | 9.2µM* | -22% | -9% | -8 | -3% | 18µM*
CCCC(=O)NC(Nc1ccccc1F)C(Cl)(Cl)Cl (configuration not stated) | · | · | · | · | -2% | ·
COc1ccc(-n2nnc3c(SC(C(C)=O)C(=O)N(C)C)ncnc32)cc1 (configuration not stated) | 16µM* | -2% | 1% | 0 | 2% | 18µM*
CCOc1ccc(C(CC(=O)Nc2ccc(C(=O)OC)cc2)N2Cc3ccccc3C2=O)cc1OC (configuration not stated) | 1% | 4% | 0% | · | 3% | 2%
COc1ccc(NC(=O)CCC(=O)c2cc(C)sc2C)cc1 | -4% | 0% | 2% | -16 | 3%[0.505 µM] | -14%
CCc1nc(OCc2ccccc2)c2sc3nc4c(cc3c2n1)COC(C)(C)C4 | ? | -5% | -30% | -8 | 6% | 29µM*
Nc1c(Cl)ncnc1N/N=C/c1ccccn1 | 0.021µM* | 4µM* | -49% | -83* | 9% | 0.018µM*
COC(=O)[C@@]1(Cc2ccc(F)cc2)[C@H]2c3cc(C(=O)N4CCCC4)n(Cc4ccc(C)o4)c3C[C@H]2CN1C(=O)c1ccccc1 | ? | · | · | -87* | 16% | ?
